Screening data from PubChem.
Cycloheximide cs – affects cycloheximide protein synthesis inhibition readout, counter-screen; cell reporter, cycloheximide protein synthesis inhibition counterscreen; actives 12% (n = 300,000); max response, %; in the data active = max response mostly above about 13%, no sharp cut-off; inactive = mostly below about 14%; note: read at 38.3 µM for the half of the compounds with a filed dose; 0% is about no effect
HCV inh – blocks hepatitis C virus | Huh7.5.1 HCVcc-Cre infection, luciferase reporter, 44 h | Potency, µM (doses to about 41.8 µM), inactives show at the top dose activity change, negative = inhibition, usual class: inhibitors | actives 3.4% (n = 340,000) | AID 651820; note: potency is the fitted concentration of half-maximal effect; % is set by controls: 0 for no effect and ±100 for the full control effect
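Seed cells (1,000/well) for 4 h; treat with compound and infect with HCVcc-Cre, moi about 0.5. Incubate 44 h, then detect luciferase activity.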
Pf growth 96h – inhibits malaria parasite growth, 96 h. AID 504834. actives 6.9% (n = 320,000). P. falciparum luciferase reporter growth, 96 h. Potency, µM (highest dose often 28.7 µM), inactives show top-dose activity change, negative = inhibition, actives largely listed as inhibitors; note: potency is the fitted concentration of half-maximal effect; % is set by controls: 0 for no effect and ±100 for the full control effect
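Two parasite generations (96 h, 37 C, 5% CO2) of compound exposure in infected erythrocytes (0.05% parasitemia, 2% hematocrit). Luciferase-reporter P. falciparum; decreased luminescence indicates inhibited growth, aimed at apicoplast-acting delayed death.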
Shiga inhibitor – Shiga toxin inhibition. Vero cells, Shiga toxin protein synthesis inhibition reporter. inhibition, % at 38.7 µM. actives 9.2% (n = 290,000). AID 2315; in the data active = inhibition mostly above about 28%, no sharp cut-off; inactive = mostly below about 43%; note: 0% is about no effect
AMA1-RON2 inh – AMA1-RON2 (P. falciparum) interaction inhibition. AID 720542. AlphaScreen AMA1-biotinylated RON2 peptide binding. actives 0.2% (n = 360,000). Potency, µM (doses to about 58.2 µM), inactives show at the top dose activity change, negative = inhibition, most hits filed as inhibitors;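 note: potency is the fitted concentration of half-maximal effect; 0% = vehicle wells and -100% = peptide control; nearly all actives have a fitted effect of over 45% in size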
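AMA1 (3D7) with his tag at 25 nM final met compounds first, then biotinylated RON2 peptide at 25 nM; detection used donor plus acceptor beads, 10 µg/mL apiece, read by AlphaScreen after 30 min at room temperature.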
Pf growth 48h – inhibits P. falciparum growth in the first generation, 48 h; P. falciparum luciferase growth in erythrocytes, 48 h; Potency, µM (titrated, usually from 28.7 µM), for the others: at the highest dose activity change, negative = inhibition, most hits filed as inhibitors; actives 5.9% (n = 310,000); note: potency is the fitted concentration of half-maximal effect; % is set by controls: 0 for no effect and ±100 for the full control effect
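Growth was read as firefly luciferase luminescence after a 48 h, 37 C, 5% CO2 exposure of compounds to reporter-bearing P. falciparum cultures (0.1% parasitemia, 2% hematocrit final) in Albumax-supplemented RPMI 1640.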
Active calls of the source: *; ? = inconclusive; nt = not tested or not shown; [ ] = dose if it differs, or a comment. Hits are enriched below; roughly 21% of the tested compounds scored in any of these assays. Unless noted, calls come from the whole dose curve; as a rule, active = well fitted curve in the direction sought with a large enough effect; inconclusive = small, poorly fitted or top-dose-only effect, or another doubt; inactive = no such curve, though single readings can be large; an effect the other way counts as inactive or inconclusive.

SMILES	Cycloheximide cs	HCV inh	Pf growth 96h	Shiga inhibitor	AMA1-RON2 inh	Pf growth 48h
COc1cc(NC(=O)C2CC(c3cccc(OC)c3OC)=NO2)cc(OC)c1OC (stereo not given)	-0.9	1.12µM*	-16.7%	-5.5	-4.6%	0.0%
CCOc1ccccc1NC(=O)COC(=O)C12CC3CC(CC(O)(C3)C1)C2	nt	?	21.6%	nt	0.1%	57.3%
COc1ccc(C(=O)OCC(=O)c2ccc(S(=O)(=O)N3CCCCC3)cc2)c(OC)c1	nt	-4.4%	?	nt	-26.0%	?
N#Cc1nc(-c2ccc(OCc3ccccc3)cc2)oc1NCc1cccnc1	2.4	?	?	39.8	?	?
Cc1ccc2cc(/C=N/NC(=O)[C@H]3C[C@@H]3c3ccccc3)c(Cl)nc2c1	15.9*	11.9%	2.08µM*	9.9	16.6%	2.94µM*
O=C1NC[C@@H](CCCCN2C[C@H](Cc3ccc(O)cc3)N(CCc3ccccc3)C(=O)C2=O)N(CCc2ccc(O)cc2)C1=O	nt	nt	nt	nt	-2.9%	nt
CCOC(=O)C1=CCN(S(=O)(=O)c2ccccc2F)C1c1cccc(Cl)c1 (stereo not given)	nt	nt	nt	nt	5.0%	nt
O=C(NN/C(=N/S(=O)(=O)c1ccc(Cl)cc1)c1ccccc1)c1cccc(Cl)c1	30.9*	4.6%	9.8%	81.4*	57.8%	273.4%
O=C(C#Cc1ccccc1)NCc1ccccc1F	20.9*	5.6%	1.5%	67.2*	17.2%	15.8%
CSC(=NC#N)N1CCN(C(=NC#N)SC)CC1	5.3	-6.8%	2.2%	31.4	2.5%	9.28µM*
Cc1cccc(NS(=O)(=O)c2ccc(C(=O)NCC(c3ccco3)N(C)C)cc2)c1C (stereo not given)	-2.5	-11.2%	10.8%	-23.1	-13.8%	0.3%
COc1ccc(OC)c(C2Nc3ccccc3NC3=C2C(=O)CC(C)(C)C3)c1 (stereo not given)	19.4*	1.6%	4.15µM*	33.2	1.9%	18.7%
Cn1c(N)c(C(=O)COC(=O)C2(c3ccc(Cl)cc3)CCCC2)c(=O)n(C)c1=O	0.7	0.8%	nt	23.2	-1.2%	3.7µM*
N#Cc1nc(Nc2cc(F)cc(F)c2)c2ncn(CC(F)F)c2n1	nt	nt	0.294µM*	nt	nt	?
CC(O)[C@@H]1NC(=O)[C@H](CCCN)NC(=O)[C@@H](Cc2c[nH]c3ccccc23)NC(=O)[C@H](Cc2ccc(O)cc2)NC(=O)[C@@H](NC(=O)[C@H](N)Cc2ccccc2)CSSC(C)(C)C(C(=O)N[C@H](C(N)=O)[C@@H](C)O)NC1=O (stereo not given in full)	-9.8	nt	nt	-3.9	nt	nt
CCOC(=O)CN1C(=O)CN(c2ccc(C)cc2)C1=O	29.5*	30.4%	-1.3%	50.3*	-2.0%	82.6%
COC(=O)CN(C#N)c1nc(NCc2ccccc2)nc(OC)n1	4.6	-10.1%	?	4.1	-1.2%	9.28µM*
COc1ccccc1NC(=O)NCc1ccccc1F	0.4	-13.5%	1.4%	13.5	-3.7%	52.3%
C/C(=N/NC(=O)COc1ccc(C(C)(C)C)cc1)c1ccc(N2CCOCC2)cc1	nt	?	nt	nt	55.8%	nt
COC(=O)C1CC(C(=O)OC)C2C(C(=O)OC)CC(C(=O)OC)C12 (stereo not given)	nt	8.2%	nt	nt	11.2%	nt
CC1(C)CC(C(CC(=O)O)c2ccccc2)CCO1 (stereo not given)	0.4	13.3%	1.9%[5.75 µM]	-6.1	-3.2%	-16.3%
COc1ccc(Cc2c(C3CCCCC3)nc3cc(C)c(Br)c(C)n23)c(C)c1	nt	nt	nt	nt	-13.3%	nt
COc1ccc(/C=N/NC(=O)c2cccnc2)c2ccccc12	-2.1	?	30.0%	-6.3	5.8%	-4.9%
Cc1ccc(-c2c(C#N)c(N)nc3c2CCCC3)o1	1.1	?	?	20.5	2.3%	10.4µM*
CCn1c2ccccc2c2cc(NC(=O)Cc3ccc(S(=O)(=O)N4CCOCC4)s3)ccc21	-5.1	?	nt	-15.6	-5.3%	?
SMILES	Cycloheximide cs	HCV inh	Pf growth 96h	Shiga inhibitor	AMA1-RON2 inh	Pf growth 48h
N#Cc1ccc(CSc2ccccn2)c(Cl)c1	24.8*	10.9%	2.5%	117.1	14.6%	?
CC(NS(=O)(=O)c1cc2c3c(c1)CCN3C(=O)CC2)c1ccccc1 (stereo not given)	nt	nt	nt	nt	-8.7%	nt
COc1ccccc1Cc1c(C2CCCCC2)nc2cc(C)c(Br)c(C)n12	nt	nt	nt	nt	-17.9%	nt
CCc1nnc(NS(=O)(=O)c2ccc(NC(=O)/C=C/c3ccccc3Cl)cc2)s1	-1.3	-4.4%	16.9%	16.6	8.7%	-4.4%
CCOC(=O)/C=C/C(=O)OCC(=O)Nc1ccc(OC)c(Cl)c1	12.4*	-2.1%	-0.3%	-1.6	-2.3%	9.0%
COc1ccc(OCC(O)CNC(=O)Nc2cccc3ccccc23)cc1 (stereo not given)	-1.4	-12.8%	5.5%	-3.3	-5.9%	-17.2%
Cc1ccc2c(COC(=O)C3=COCCO3)cc(=O)oc2c1	64.0*	0.7%	?	89.2*	0.0%	nt
CCOC(=O)c1c(-c2ccc(F)cc2)csc1NC(=O)CCN1CCOCC1	6.1	5.5%	?	-19.2	5.1%	?
Cc1cccc(NCC(=O)N/N=C\c2ccc[nH]2)c1	0.5	8.91µM*	7.0%	-11.7	90.6%	-0.9%
Oc1cccc(/C=N/n2c(C3CCCCC3)n[nH]c2=S)c1	-1.6	2.24µM*	13.5%	-6.9	111.2%	32.8%
Cc1cc(=O)n(-c2ccc3ccccc3n2)[nH]1	47.1*	?	3.2%	50.8*	57.1%	-11.9%
CC(NC(=O)Cc1ccc(S(=O)(=O)N2CCOCC2)s1)c1ccc(Br)cc1 (stereo not given)	nt	-6.2%	nt	nt	-5.5%[11.6 µM]	nt
Cc1cc(=O)[nH]c(SCCOc2ccc(OC(C)C)cc2)n1	31.1*	-3.4%	1.3%	46.9*	-17.2%	72.3%
COc1ccc(-c2cc3c(o2)CCCC3OCCN2CCOCC2)cc1 (stereo not given)	nt	nt	nt	nt	-11.5%	nt
Cc1ccc(-n2ccc(=O)c(C(=O)Nc3ccc(S(=O)(=O)Nc4onc(C)c4C)cc3)n2)cc1	-0.3	15.0%	-18.6%	-5.5	0.0%	-14.1%
O=C(N=C1SC2CS(=O)(=O)CC2N1c1ccc(F)c(Cl)c1)C1CCCO1 (stereo not given)	-0.5	13.8%	32.1%	2.5	-3.1%	26.4%
Cc1ccc(-c2csc3ncn(-n4c(C)ccc4C)c(=O)c23)o1	4.2	-21.4%	0.738µM*	4.6	6.0%	13.1µM*
CS(=O)(=O)n1nc(OC(=O)c2cccc3ccccc23)cc1N	63.1*	8.4%	5.22µM*	72.1*	-19.2%	20.3%
COc1ccc(/C(C#N)=C/c2cccnc2)cc1	44.9*	nt	68.3%	70.6*	nt	77.4%
Cc1ccc(S(=O)(=O)Nc2ccc(O)c3ccccc23)c(C)c1	11.8	?	22.7%	28.0	-7.7%	2.5%[0.00184 µM]
COc1cc2nc(/C=C/c3ccc(N(C)C)cc3)sc2cc1SC	-2.2	?	?	3.2	17.8µM*	?
Cc1ccccc1C(=O)OCn1nnc2ccccc2c1=O	-2.0	8.8%	8.28µM*	-10.6	6.1%	-1.4%
